21 compounds from PubChem BioAssay (EPA / NIEHS) can be followed below.

Each structure is given as a SMILES string. Where “and” joins values, the source holds several entries; their conditions need not be identical. Identical values can stand only once. A structure can be active in one record and inactive in another. Calls of active or inactive are those of the source. Rule for the calls: active = hit-call score of the fitted dose curve at least 0.9, where 1 is the maximum; inactive = score below 0.9.

A short description of the test: CCTE_Shafer_MEA_dev_network_spike_duration_std: CCTE's Neural Network Formation Assay for Standard Deviation of Network Spike Duration, Shafer Lab (AID 2284052).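 Note: hits are decreases in network spike duration SD versus DMSO vehicle.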 How it is done:
CCTE_Shafer_MEA_dev assay is conducted using Axion Biosystems 48 well microelectrode array (MEA) plates and Maestro recording system. Each well of the MEA plate contains a grid of 16 microelectrodes embedded in the culture surface. Electrically active cells, such as neurons, can be cultured over the electrodes, and electrical activity in these cells can be recorded extracellularly. The spontaneous firing of neurons is captured from each electrode on a microsecond timescale providing both temporally and spatially precise data. […] The CCTE_Shafer_MEA_dev assay uses primary cultures of rat cortical neurons. Recordings are made on days post-plating 5, 7, 9 and 12. As these cultures mature over time, neural networks develop functional activity and form cohesive networks in which electrical activity can be highly coordinated. CCTE_Shafer_MEA_dev_network_spike_duration_std is 1 of 19 assay components of the CCTE_Shafer_MEA_dev assay. It measures the standard deviation of the duration of network spikes (temporally-clustered groups of action potential firing across multiple electrodes) during a recording in a microelectrode array (MEA) using Axion Biosystems Maestro 768 channel amplifier with the AxIS adaptive spike detector. To collapse across multiple recordings made on days post-plating 5, 7, 9 and 12, the trapezoidal area-under-the-curve of the component is calculated.Data from the assay component CCTE_Shafer_MEA_dev_network_spike_duration_std was analyzed into 1 assay endpoint. This assay endpoint, CCTE_Shafer_MEA_dev_network_spike_duration_std, was analyzed in the negative analysis fitting direction relative to DMSO as the negative control and baseline of activity. Using a type of functional reporter, gain or loss-of-signal activity can be used to understand electrical activity.
On the day prior to culture, each well was coated thoroughly with 150 uL of 0.05% polyethyleneimine (PEI, Sigma Cat P3143) in 50 mM HEPES (Sigma Cat H7523) at a pH of 8. The plate was incubated at 37C for one hour. PEI was rinsed out with 500 uL of sterile water three times. Plates were stored at 4C until the day of culture. This culture was plated at a seeding density of 1.5 x 10^5 cells/well on a 48-well MEA plate, prepared as described above. Cells were administered via a 25 uL media/laminin ([…]; Sigma Cat L2020-1MG) drop directly onto the microelectrode array, as adding the cells with the laminin results in better attachment than pre-coating with laminin. After 2 hours, an additional 475 uL of cortical media was added and the cells returned to the incubator. Exposure starts at day 0 of plating and is continued over twelve days of network development until the experiment is terminated. Cells are fed with fresh medium on DIV 5 and 9, following the recordings on those days. The entire volume of media in the well is exchanged and any vehicle or compound treatment is renewed. Complete details are found in OP-NHEERL/ISTD/SBB/TJS/2015-03-r0 (available on request, email shafer.tim@epa.gov). Measurement of the electrical activity is non-invasive, and recordings can be made from the same plate over multiple different days of the culture. In cortical neurons, this allows for the measurement of extracellular action potentials over the period during which networks form in the MEA plate.
What is called AC50 is the midpoint of the concentration-response curve, whichever way the signal moves. For `COC(=O)N(OC)c1ccccc1COc1ccn(-c2ccc(Cl)cc2)n1`, the AC50 is 78.8 nM (active) and the call was inactive.

On to `CCOc1cc(Oc2ccc(C(F)(F)F)cc2Cl)ccc1[N+](=O)[O-]`, for which the concentration at half-maximal activity (AC50) is 1130 nM (active). Consider `CCCCOC(=O)c1ccccc1C(=O)OCCCC`, for which the compound was classed as inactive. Consider `Cc1ccc(-c2c(Cl)nc(C#N)n2S(=O)(=O)N(C)C)cc1`, for which the call was inactive. Still for that read-out and setting: as for `N#Cc1nn(-c2c(Cl)cc(C(F)(F)F)cc2Cl)c(N)c1S(=O)C(F)(F)F` (centres undefined), the entry is “inactive”. Consider `COP(=S)(OC)Oc1nc(Cl)c(Cl)cc1Cl`, for which the outcome was inactive.

With `CC(C)(C)c1ccc(CSc2cnn(C(C)(C)C)c(=O)c2Cl)cc1`, the AC50 was 0.239 nM (active). As to `C=CC1(C)OC(=O)N(c2cc(Cl)cc(Cl)c2)C1=O` (centres undefined), the compound was classed as inactive.

As to `CCCCNC(=O)OCC#CI`, the concentration at half-maximal activity (AC50) is 2.46 µM (active) and 1.09 µM (active). On to `COP(N)(=O)SC` (centres undefined), for which the result was inactive.

As to `COc1ccc(C(c2ccc(OC)cc2)C(Cl)(Cl)Cl)cc1`, the half-maximal activity concentration (AC50) was 1970 nM (active). On the same count and under the same terms, the figure for `CN(C)C(=S)SSC(=S)N(C)C` is 7.05 nM (active).

Consider `CNC(=O)ON=CC(C)(C)SC`, for which the compound was classed as inactive. On to `CCOC(=O)CC(SP(=S)(OC)OC)C(=O)OCC` (centres undefined), for which the outcome was inactive and the AC50 is 13300 nM (active). As to `CCNc1nc(Cl)nc(NC(C)C)n1`, the outcome was inactive. In the case of `Cc1c(F)c(F)c(COC(=O)C2C(/C=C(\Cl)C(F)(F)F)C2(C)C)c(F)c1F` (centres undefined), the AC50 is 893 nM (active). For the compound `CCCCC(CC)COC(=O)c1ccccc1C(=O)OCC(CC)CCCC` (centres undefined), the AC50 is 3050 nM (active) and the outcome was inactive. Turning to `C=CCC1=C(C)C(OC(=O)C2C(C=C(C)C)C2(C)C)CC1=O` (centres undefined), the result was inactive. In the case of `C=CCC1=C(C)[C@@H](OC(=O)[C@@H]2[C@@H](C=C(C)C)C2(C)C)CC1=O`, the call was inactive.

For `CO/C=C(/C(=O)OC)c1ccccc1Oc1cc(Oc2ccccc2C#N)ncn1`, the AC50 was 840 nM (active) and 974 nM (active). Consider `CCCCNC(=O)n1c(NC(=O)OC)nc2ccccc21`, for which the call was inactive.
